This is an account of results in PubChem BioAssay (NCATS).

The structures appear in SMILES notation. Records with an inconclusive call do not appear. Unmarked numbers belong to inactive results. Calls come from the whole dose curve; as a rule, active = well fitted cell-killing curve with a large enough effect; inconclusive = small, poorly fitted or top-dose-only effect, or effect the other way; inactive = flat fitted curve, though single readings scatter.
% is set by controls: 0 for no effect and ±100 for the full control effect.

The test deals with JEG-3. Nature of the test: Primary qHTS to identify gynecologic anti-cancer compounds using libraries of approved drugs and bioactive compounds (AID 1345084). Note: nearly all actives have a fitted effect of over 55% in size. The following applies: Gynecologic cancer cell panel viability, ATPlite luminescence, 48 h; series mostly up to 57.5 µM; activity change, negative = cytotoxicity: at the top concentration. Put shortly: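 Five-concentration response, 48 h; readout is ATP-driven luciferase luminescence.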
`OCC1OC(Oc2cc(O)cc(/C=C/c3ccc(OC4OC(CO)C(O)C(O)C4O)cc3O)c2)C(O)C(O)C1O` (stereo unspecified): the “activity change, negative = cytotoxicity” value is -16.9% [at 25.3 µM].

In the case of `C[C@@H]1O[C@@H](O[C@H]2[C@H](O[C@H]3[C@H](O[C@H]4CC[C@@]5(C)C(CC[C@]6(C)C5CC=C5[C@@H]7CC(C)(C)CC(=O)[C@]7(C)CC[C@]56C)[C@@]4(C)CO)O[C@H](C(=O)O)[C@@H](O)[C@@H]3O)O[C@H](CO)[C@H](O)[C@@H]2O)[C@H](O)[C@H](O)[C@H]1O` (stereo partly specified), the activity change, negative = cytotoxicity was 4.8% [at 11.6 µM]. For `CC(O)C/C=C/C=C/C(=O)OC1C=C2COC(=O)C2(O)C2(C)CCCC(C)(C)C12` (stereo unspecified) the value was -2.97% [at 38.5 µM]; for `C[C@@H]1O[C@@H](O[C@H]2[C@H](O)[C@@H](O[C@@H]3O[C@H](CO)[C@H](O)[C@H](O)[C@H]3O)[C@H](O[C@H]3CC[C@@]4(C)C(CC[C@]5(C)C4CC=C4[C@@H]6CC(C)(C)CC[C@]6(C(=O)O[C@@H]6O[C@H](CO)[C@@H](O)[C@H](O)[C@H]6O)CC[C@]45C)C3(C)C)O[C@@H]2C(=O)O)[C@H](O)[C@H](O)[C@H]1O` (stereo partly specified), -3.24% [at 11.6 µM]. Turning to `COc1ccnc(CCc2nc3ncccc3[nH]2)c1`, the “activity change, negative = cytotoxicity” value was -7.21%. For `CC(=O)O[C@@H]1[C@H](O[C@@H]2OC[C@](O)(CO)[C@H]2O)[C@@H](O[C@@H]2O[C@@H](C)[C@H](O)[C@@H](O[C@@H]3O[C@H](CO)[C@@H](O)[C@H](O)[C@H]3O)[C@H]2O)[C@H](OC(=O)[C@]23CCC(C)(C)C[C@H]2C2=CCC4[C@@]5(C)C[C@H](O)[C@H](O[C@@H]6O[C@H](C(=O)O)[C@@H](O)[C@H](O)[C@H]6O)[C@@](C)(C(=O)O)C5CC[C@@]4(C)[C@]2(C)CC3)O[C@@H]1C` (stereo partly specified) the value was -1.98% [at 6.55 µM].
